TrxR1 inh – rat TrxR1 inhibition | recombinant rTrxR1, NADPH fluorescence consumption, selenite substrate | Potency, µM (top dose mostly 114 µM), most hits filed as inhibitors | hit rate 1% among 390,000 | AID 588453; further: nearly all actives have a fitted effect of over 65% in size
Target sequence (O89049 whole entry, looked up): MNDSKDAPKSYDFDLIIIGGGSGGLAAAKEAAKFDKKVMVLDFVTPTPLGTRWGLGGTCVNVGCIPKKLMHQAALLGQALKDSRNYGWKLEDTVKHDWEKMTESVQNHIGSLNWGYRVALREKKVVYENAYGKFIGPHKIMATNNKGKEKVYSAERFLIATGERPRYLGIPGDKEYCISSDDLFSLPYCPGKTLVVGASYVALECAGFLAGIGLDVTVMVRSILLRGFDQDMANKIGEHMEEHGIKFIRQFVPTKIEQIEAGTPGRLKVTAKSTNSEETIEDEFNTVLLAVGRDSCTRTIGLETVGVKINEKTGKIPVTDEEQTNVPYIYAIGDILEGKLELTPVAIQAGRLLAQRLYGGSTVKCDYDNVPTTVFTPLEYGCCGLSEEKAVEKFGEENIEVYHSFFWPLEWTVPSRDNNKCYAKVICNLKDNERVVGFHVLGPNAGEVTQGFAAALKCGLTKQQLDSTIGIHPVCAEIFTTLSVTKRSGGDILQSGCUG
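Rat TrxR1 (90 nM in the dispensed reagent) was pre-reduced with 400 uM NADPH for 5 min at room temperature, then incubated with compound for 15 min. After 400 uM selenite was added, NADPH fluorescence (Ex 340/Em 450 nm) was followed for 8 min.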
TrxR1 substrate – is turned over as a substrate by rat TrxR1; O89049; purified TrxR1 substrate turnover, NADPH consumption readout; Potency, µM (titrated, usually from 114 µM); hit rate 0.01% among 390,000; AID 588456; further: nearly all actives have a fitted effect of over 50% in size
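Rat TrxR1, dispensed at 90 nM, was prereduced with 400 uM NADPH (final) for 5 min at ~22 deg C, then incubated with compound 15 min before 400 uM selenite. A first-read NADPH fluorescence drop versus no-compound background flagged substrates.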
GLS inhibitor – inhibitors of human glutaminase (GLS); GLS enzymatic activity, qHTS titration; Potency, µM (highest dose often 45.5 µM), most hits filed as inhibitors; hit rate 0.21% among 410,000; AID 624170
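Human kidney-isoform GLS in 45 mM KH2PO4 pH 8.2, 0.02% Tween-20, with compound, started with 1mM L-Glutamine (added stock). Glutamate oxidase/HRP/Amplex red coupled fluorescence read at start and after 30 min at RT.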
Sfp inh – Sfp phosphopantetheinyl transferase inhibition; Biochemical Sfp PPTase activity, qHTS; Potency, µM, actives largely listed as inhibitors; hit rate 3.5% among 310,000; AID 1490; Q9F4F7;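 further: the enzyme is Sfp with the accession as filed and its product quenches rhodamine fluorescence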
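Fluorescence-quenching assay: 15 nM Sfp-PPTase preincubated 15 min at room temperature with compound, then 5 uM rhodamine-CoA and 12.5 uM BHQ-2-labelled YbbR peptide added. Fluorescence (ex 525/em 598 nm) read at start and after 30 min; difference gives rate.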
GCN5L2 inh – blocks human GCN5L2 histone acetyltransferase. Q92830. GCN5L2 HAT assay, ThioGlo1 CoA-SH fluorescence. Potency, µM (titrated, usually from 58.9 µM), most hits filed as inhibitors. hit rate 0.21% among 390,000
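GCN5L2 (20nM final) in 50mM HEPES, 0.1mM EDTA pH 7.5, 0.01% Tween-20 was preincubated 15 min at room temperature with compound, then given ThioGlo1 (50uM), H3(1-25) peptide (75uM) and acetyl-CoA (70uM); CoA-thiol fluorescence (Ex340/Em540) was read at 0 and 20 min.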
VDR inhibitor – blocks the human vitamin D receptor; VDR-SRC2-3 peptide fluorescence polarization, 2 h; hit rate 0.93% among 400,000; Potency, µM, hits mostly inhibitors; P11473
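Compounds are added to VDR with labelled SRC2-3 coactivator peptide and held 2 h at room temperature. Inhibition of the VDR–peptide interaction is then read as a change in fluorescence polarization.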
Large screens that a line does not name were inactive. In the library only some 3.8% were active in any assay of this set; here they are far more common. The call rests on the fitted dose curve; in most records, active means well fitted curve in the direction sought with a large enough effect; inconclusive means small, poorly fitted or top-dose-only effect, or another doubt; inactive means no such curve, though single readings can be large; an effect the other way counts as inactive or inconclusive.

CC(C)(C)c1ccc(OCCOc2ccc(C(C)(C)C)cc2NC=O)c(NC=O)c1	Sfp inh 56.2µM
CC(=O)c1n[nH]nc1Nc1nc(C)cc(C)n1	Sfp inh 28µM
O=C(NNC(=O)C1CCN(c2ncccn2)CC1)c1ccc(F)cc1	none
N#CC(C#N)=Cc1ccc(OCC(=O)N2CCOCC2)cc1	TrxR1 inh 16µM, VDR inhibitor inconclusive
O=C(NC1(C(F)(F)F)C(=O)Nc2c1c(=O)[nH]c(=O)n2-c1ccccc1)c1cccnc1 (configuration not stated)	none
CN1CCN(CC(=O)Nc2ccccc2Sc2ccccc2)CC1	Sfp inh 79µM
CC[C@@]12C(=O)N(c3cccc(Br)c3)C(=O)N1[C@H](c1ccc(F)cc1)[C@@H]1C(=O)N(C3CCCCC3)C(=O)[C@@H]12	none (no result: Sfp inh)
O=[N+]([O-])c1ccc(/C=N/Nc2nc(N3CCCC3)nc(N3CCCC3)n2)o1	none
CCCCC(=O)NNC(=S)NC(=O)c1ccc([N+](=O)[O-])cc1	TrxR1 inh inconclusive, Sfp inh 20µM, GCN5L2 inh inconclusive, VDR inhibitor inconclusive
O=C(Nc1ccc(N2CCOCC2)cc1)Nc1ccc2nc(-c3ccco3)c(-c3ccco3)nc2c1	Sfp inh 10µM
Cc1cc(NCCC(C)C)n2nc(C)c(-c3ccccc3)c2n1	Sfp inh 56.2µM
O=C1C(Cl)=C(NCC2CCCO2)C(=O)N1c1ccccc1 (configuration not stated)	TrxR1 inh inconclusive
COC(C(=O)N1CCC(n2nccc2NC(=O)C2CC2)CC1)c1ccccc1 (configuration not stated)	none
COc1cc(C(=O)NC(=S)Nc2ccccc2[N+](=O)[O-])cc(OC)c1OC	Sfp inh 79µM
COc1ccc(-c2cc(C)no2)cc1S(=O)(=O)N1CCCC(C)C1 (configuration not stated)	none (no result: Sfp inh)
O=C1CC(SC(=NCc2ccc3c(c2)OCO3)Nc2ccccc2)C(=O)N1c1ccccc1 (configuration not stated)	Sfp inh inconclusive
Cc1ccc2c(c1)C(c1ccccc1)C(=O)O2 (configuration not stated)	GLS inhibitor inconclusive, Sfp inh 50.1µM
Cc1cc(C)c2nc(N3C(=O)C(O)=C(C(=O)c4ccco4)C3c3cccc(O)c3)sc2c1 (configuration not stated)	TrxR1 inh inconclusive, GCN5L2 inh inconclusive, VDR inhibitor 79.4µM (no result: Sfp inh)
COc1cc(/C=N/NC(=O)CC2C(=O)NN=C2C)ccc1O (configuration not stated)	none
Cc1ccc(S(=O)(=O)n2ccc3c(OCCOCCSCC(NC(=O)OC(C)(C)C)C(=O)O)cccc32)cc1 (configuration not stated)	none
Cc1onc(-c2c(F)cccc2Cl)c1C(=O)N[C@@H]1C(=O)N2[C@H]1SC(C)(C)[C@H]2C(=O)O	GLS inhibitor 3.55µM (no result: TrxR1 inh, TrxR1 substrate)
COc1ccc(S(=O)(=O)Nc2ccc3c(c2)CCC3)cc1	VDR inhibitor 44.7µM
O=C(N/N=C/c1cccn1-c1ccc([N+](=O)[O-])cc1)C(O)c1ccccc1 (configuration not stated)	Sfp inh 17.8µM
Cc1cc(C)nc(N2N=C(C(C)(C)C)CC2=O)n1	TrxR1 inh 39.8µM
CSc1ccc(CN(C)CC(=O)NCCc2ccccc2)cc1	none
CC1(C)CC(=O)C(C(C2=C(O)CC(C)(C)CC2=O)c2cccnc2)C(=O)C1 (configuration not stated)	none
Cc1ccccc1OCC(=O)Nc1cccc(S(=O)(=O)NC2=NCCCCC2)c1	none (no result: Sfp inh)
CCc1nc(SCC(=O)c2cccc([N+](=O)[O-])c2)n[nH]1	TrxR1 inh inconclusive, Sfp inh inconclusive, VDR inhibitor 50.1µM
O=C1C(Cl)=C(N2CCOCC2)C(=O)N1c1ccccc1Cl	VDR inhibitor 45µM
COc1c(N)c2ccccc2[nH]c1=O	Sfp inh 13µM
O=Nc1c(-c2cccc([N+](=O)[O-])c2)nc2ncccn12	Sfp inh 15.8µM (no result: TrxR1 inh, TrxR1 substrate, GLS inhibitor, VDR inhibitor)
Cc1cc(C)c(NC(=S)NC(CO)(CO)CO)c(C)c1	none
CN1C/C(=C/c2ccccc2[N+](=O)[O-])C(=O)/C(=C\c2ccccc2[N+](=O)[O-])C1	VDR inhibitor 70.8µM (no result: Sfp inh, GCN5L2 inh)
CC1(C)Cc2nc3sc(C(=O)NCCCO)c(N)c3cc2CS1	Sfp inh 39.8µM
COc1cc2c(cc1OC)C(CSc1ccccc1C(=O)O)=NC(C)(C)C2	none
O=C(/C=C/c1ccc(-c2ccccc2[N+](=O)[O-])o1)c1ccco1	Sfp inh inconclusive, VDR inhibitor inconclusive
COc1ccccc1S(=O)(=O)Nc1ccc2cn[nH]c2c1	none
CC1CCN(CC[S-])CC1.O.O.[Cl][Pt]	TrxR1 inh 1.4µM (no result: GLS inhibitor, Sfp inh, GCN5L2 inh, VDR inhibitor)
Cn1c(SCC(=O)c2ccc3c(c2)Cc2ccccc2-3)nnc1-c1ccccc1	GLS inhibitor inconclusive, Sfp inh 79.4µM
CCC(=O)NNc1ncnc2c1cnn2-c1ccccc1	none
Cc1ccc(C(=O)NCC#N)cc1	none
CC(C)c1ccc(S(=O)(=O)N2CCN(CC(=O)c3ccc(O)c(O)c3)CC2)cc1	Sfp inh 22.4µM (no result: TrxR1 inh, TrxR1 substrate, GLS inhibitor, VDR inhibitor)
CCN(CC)C(=O)CSC1=C(C#N)C(c2ccco2)C(C(=O)OCCOC)=C(C)N1 (configuration not stated)	TrxR1 inh inconclusive, Sfp inh 56.2µM
O=C(CN1C(=O)NC2(CCCC2)C1=O)N1CCN(c2ccccc2Cl)CC1	none (no result: Sfp inh)
Cc1ccc(Nc2nc(-c3ccccc3)c(CC(=O)O)s2)cc1	none
N#CC1=C2SCN(c3ccccc3)CN2C(=O)CC1c1ccccc1Cl (configuration not stated)	TrxR1 inh inconclusive, Sfp inh 1µM, GCN5L2 inh 28µM, VDR inhibitor 28µM
CCCCCC(=O)NNC(=S)NC(C)=O	Sfp inh 79µM
CCCC1(C(=O)OC)C=C2C(=C(C)C(=O)C2C)CN1 (configuration not stated)	none (no result: TrxR1 inh, TrxR1 substrate, GLS inhibitor, GCN5L2 inh, VDR inhibitor)
Cc1noc(NS(=O)(=O)c2ccc(NC(=O)CSc3nc4c(cc3C#N)CCC4)cc2)c1C	Sfp inh 50.1µM
COc1ccc(NC(=S)Nc2cccc3cnccc23)cc1	Sfp inh inconclusive
O=C(CSc1nc(-c2ccc(F)cc2)nc2c1Cc1ccccc1O2)Nc1ccc(C(=O)O)cc1	GCN5L2 inh 14µM
O=C(c1ccccc1)c1cn(Cc2ccc(F)cc2)c2ccccc2c1=O	none (no result: Sfp inh)
O=C(O)c1sc(Nc2ccccc2)nc1-c1ccccc1	none (no result: Sfp inh)
COc1ccc(C(=O)N/C(=C\c2cc(OC)c(OC)cc2[N+](=O)[O-])C(=O)NCCO)cc1	Sfp inh 70.8µM
COc1ccc(NC(=O)N(C)C[C@H]2Oc3ccc(NC(=O)Cc4ccccc4)cc3C(=O)N([C@H](C)CO)C[C@@H]2C)cc1	none (no result: Sfp inh)
CN1C(=O)c2oc3ccccc3c(=O)c2C1c1ccncc1 (configuration not stated)	TrxR1 inh inconclusive, Sfp inh inconclusive, VDR inhibitor 79µM
Cc1ccc(CCC(=O)Nc2ccc(Cl)cc2)o1	none
COc1ccc(-c2csc3nc(-c4ccccc4)oc(=O)c23)cc1OC	Sfp inh inconclusive

Source: PubChem (National Center for Advancing Translational Sciences (NCATS))
